Source: PubChem (several laboratories)
Only some compounds are listed: those with a hit (about 3.8% of all), similar ones and a draw of the others.
tim10-1 inh = growth inhibitors of tim10-1 mutant yeast, primary screen, luminescence, uHTS. S. cerevisiae tim10-1 ts strain growth, BacTiter-Glo, 24 h. inhibition, % at 20 µM. 2.2% of 330,000 active;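 active means inhibition of at least 40%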;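 further: mutant grown at 25 °C; 0% = DMSO wells with yeast and 100% = wells holding no yeast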
tim23-1 inh = growth inhibitors of tim23-1 mutant yeast, primary screen, luminescence, uHTS; S. cerevisiae tim23-1 growth, BacTiter-Glo luminescence, 24 h; inhibition, % at 20 µM; 1.3% of 330,000 active; AID 463212, 2010;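 active means growth inhibition of the mutant yeast at or above 50%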;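 further: temperature-sensitive mutant grown at 25 °C; plate controls were DMSO-treated mutant yeast for no effect and medium wells lacking yeast for full effect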
NLRP3 yeast inh = NALP3 inflammasome inhibitors in reconstituted yeast, primary screen, luminescence, uHTS; Yeast reconstituted NLRP3/ASC/caspase-1, beta-gal luminescence, 24 h; inhibition, % at 10 µM; 0.39% of 330,000 active; AID 2825, 2010;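 active means inhibition of 50% or more; inactive means inhibition below 50%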;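 further: plate controls were induced DMSO wells for no effect and uninduced yeast grown without galactose for full effect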
TIM10 inh = growth inhibitors of isogenic TIM10 control yeast, primary screen, counter-screen for tim10-1 yeast inhibitor project, luminescence, uHTS; inhibition, % at 10 µM; 1.4% of 330,000 active; S. cerevisiae TIM10 strain growth, BacTiter-Glo luminescence, 24 h;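 active means inhibition of 40% or more at the single tested concentration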;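 further: wild-type TIM10 isogenic control strain grown at permissive 25 °C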
Yeast superoxide = reduction of superoxide in aged yeast, primary screen, HTS. AID 2690, 2010. S. cerevisiae aged cells, superoxide DHE fluorescence; stronger effect = lower value. superoxide response (% of plate mean), % at 10 µM. 0.18% of 330,000 active;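 active means superoxide response under a set limit, about three screen SD below normal, cut at about 65% in these data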;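 further: yeast aged for seven days with compound at 30 °C before DHE staining; 100% = average MFI of all compound-treated wells on the plate with controls excluded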
NALP3 confirm = NALP3 inhibitors retested in yeast, confirmation, luminescence, single concentration. yeast expressing human NALP3. inhibition, % at 10 µM. AID 435006, 2010. 81% of 1,300 active. shares compounds with NLRP3 yeast inh; in the data active means inhibition above about 48%
Casp1 ASC ctr = CASP1-PYCARD signaling inhibition in yeast, confirmatory test, counterassay for NLRP3 inhibitor program, one-dose; shares compounds with NLRP3 yeast inh; yeast expressing Caspase-1-ASC, luminescence counter screen; inhibition, % at 10 µM; 66% of 1,000 active; AID 488784, 2010
NALP3 yeast rt = NALP3 inhibitors in yeast, repeat test, confirmation, luminescence, single concentration, retest | AID 488794, 2010 | 53% of 1,000 active | inhibition, % at 10 µM | shares compounds with NLRP3 yeast inh | yeast expressing human NALP3, luminescence read-out
An asterisk follows results filed as active; nt = no result shown. Unless noted, no stated cut-off is given here; in the data, active means inhibition above about 50%; inactive means the rest.

SMILES	tim10-1 inh	tim23-1 inh	NLRP3 yeast inh	TIM10 inh	Yeast superoxide	NALP3 confirm	Casp1 ASC ctr	NALP3 yeast rt
NNC(=O)c1ccc(OCC2CC(c3ccc(Cl)cc3)=NO2)cc1 (stereo unspecified)	10	41	30	23	99	nt	nt	nt
Cc1cccc(OCCCSc2nc3ccc(C)cc3[nH]2)c1	-29	-18	50*	4	87	53*	54*	42
COc1cccc(N2C(=NC(=O)CCc3ccccc3)SC3CS(=O)(=O)CC32)c1 (stereo unspecified)	7	0	-4	0	113	nt	nt	nt
CC(=O)N1N=C(c2ccc(C)cc2)OC1c1ccc(Br)cc1 (stereo unspecified)	39	35	20	12	101	nt	nt	nt
CC(C)(C)c1csc(N/N=C/c2cccnc2)n1	19	18	58*	19	97	68*	76*	56*
O=C1N=C(O)CN1/N=C/c1ccc(-c2ccc([N+](=O)[O-])cc2)o1	9	-12	21	5	100	nt	nt	nt
CN=C(Nc1ccc(C)c(C)c1)SC1CC(=O)N(c2ccc(OC)cc2)C1=O (stereo unspecified)	35	-6	8	34	100	nt	nt	nt
CCOC(=O)c1ccc(-n2c(C)ccc2C)cc1	8	27	3	15	110	nt	nt	nt
O=C(Nc1ccc(F)cc1)C1(S(=O)(=O)c2ccc(Cl)cc2)CC1	21	28	55*	-12	84	75*	48	42
O=C(O)c1ccc(/C=C/c2ccc3cccc(O)c3n2)cc1	18	21	19	15	nt	nt	nt	nt
CCOC(=O)Cc1csc(NC(=O)c2ccc(Cl)s2)n1	-12	41	63*	-14	108	73*	75*	71*
CC1CCc2c(C(=O)Nc3ccc(N4CCOCC4)cc3)csc2C1 (stereo unspecified)	18	11	69*	11	80	53*	64*	52*
Cc1nccc(-c2cc(-c3ccc(Cl)cc3Cl)no2)n1	12	14	24	10	104	nt	nt	nt
COc1ccc(Nc2nc3ccccc3s2)cc1	27	25	20	4	95	nt	nt	nt
CCOC(=O)c1cnn(-c2cccc(Cl)c2)c1N	-11	-9	56*	-14	99	73*	53*	32
COc1ccccc1NC(=O)Nc1ccc(Br)cn1	-10	-21	41	-7	100	nt	nt	nt
Brc1cc2c(cc1-c1nc3ccccc3s1)OCO2	8	8	20	6	115	nt	nt	nt
Cc1cc(Cl)ccc1OCC(=O)NCC(=O)N/N=C/c1ccco1	-9	-12	12	-31	95	nt	nt	nt
CN(C)c1ccc(/C=C(\C#N)c2ccccn2)cc1	29	33	51*	30	104	34	nt	nt
O=C(CSc1ncnc2c1oc1ccccc12)NCc1ccc(F)cc1	7	26	55*	-18	107	63*	43	29
O=C(CCl)Nc1cc(-c2ccccc2)nn1-c1ccccc1	21	43	55*	26	104	66*	78*	69*
COc1cccc2cc(C(=O)Oc3ccccc3)c(=O)oc12	5	10	8	1	95	nt	nt	nt
COc1ccc(C)cc1NC(=O)Nc1ccccc1	29	25	38	21	106	nt	nt	nt
COc1cccc(NC(=O)c2c(C)cc(C)cc2CC(C)(C)C(=O)O)c1	-24	-2	0	-18	91	nt	nt	nt
COc1ccc(C(=O)CCNc2ccc(F)cc2)cc1	-29	-4	57*	-30	94	31	nt	nt
CC(=O)OCC(=O)C1CCC2C3CC=C4CC(O)CCC4(C)C3CCC12C (stereo unspecified)	21	30	74*	23	109	81*	77*	66*
